The list is not random: actives were taken first. Their share in the collection is about 4.1%.
hgDAF12 agonist = H. glycines DAF-12 receptor agonists, primary screen, cell-based, luminescence, HEK293, GAL4 fusion, UAS-luciferase; Nuclear hormone receptor DAF-12 (Heterodera glycines), GAL4 fusion; HEK293 GAL4-hgDAF12 UAS-luciferase reporter, agonist luminescence; normalized to butyrate control; activation, % at 6.8 µM; 370,000 compounds, 1.8% hits; AID 687014, 2013;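 active means activation above a cutoff set at the mean of all screened compounds plus 3 SD, cut at about 10% in these data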;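 further: 0% = DMSO wells and 100% = sodium butyrate wells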
ssDAF12 agonist = S. stercoralis DAF-12 nuclear receptor activators, primary screen, cell-based, luminescence, HEK293, GRIP1 co-expression, lit1-tk-luc; Nuclear hormone receptor DAF-12 (Strongyloides stercoralis); HEK293 ssDAF-12/GRIP1 lit1-tk-luc reporter; % of 3 µM dafachronic acid response; activation, % at 6.8 µM; 370,000 compounds, 1% hits;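 active means activation above the mean over all tested compounds plus 3 SD, cut at about 0.9% in these data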;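 further: 0% = DMSO-only wells and 100% = 3 µM delta7-dafachronic acid wells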
hcDAF-12 act = H. contortus DAF-12 nuclear receptor activators, primary screen, cell-based, luminescence, HEK293, lit1-tk-luc reporter. 370,000 compounds, 1.4% hits. HEK293 hcDAF-12 lit1-tk-luc reporter; 0% DMSO, 100% Δ7-dafachronic acid. activation, % at 6.8 µM;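 active means activation above the mean of all tested compounds plus 3 SD, cut at about 5.5% in these data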;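 further: 100% = response to 3 µM Δ7-dafachronic acid high control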
DAX1 inh-1 = DAX1 (NR0B1) inhibitors on StAR promoter, primary screen, cell-based, luminescence, SF-1 (NR5A1), full-length DAX-1; HEK293T StAR-luciferase reporter, SF-1/DAX-1 repression relief; inhibition, % at 6.8 µM; 370,000 compounds, 1.1% hits; AID 652010, 2013;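 active means inhibition above the mean over all tested compounds plus 3 SD, cut at about 3.6% in these data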;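 further: 0% = DAX-1 cells with DMSO and 100% = cells lacking DAX-1 with DMSO; higher inhibition means more luminescence from relief of DAX-1 repression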
DAX1 inh-2 = DAX1 (NR0B1) inhibitors, primary screen, cell-based, HEK293, Gal4-DAX1, luciferase luminescence; HEK293 Gal4-DAX1 luciferase reporter; inhibition, % at 6.75 µM; 340,000 compounds, 0.99% hits; AID 504766, 2011;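 active means inhibition above the mean over all tested compounds plus 3 SD, cut at about 4.2% in these data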;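 further: 0% = DAX1-transfected cells with DMSO and 100% = empty-vector control cells with DMSO; inhibition shows as a rise in luminescence from relieved DAX1 repression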
Target sequence (P51843 207-470 limits assumed): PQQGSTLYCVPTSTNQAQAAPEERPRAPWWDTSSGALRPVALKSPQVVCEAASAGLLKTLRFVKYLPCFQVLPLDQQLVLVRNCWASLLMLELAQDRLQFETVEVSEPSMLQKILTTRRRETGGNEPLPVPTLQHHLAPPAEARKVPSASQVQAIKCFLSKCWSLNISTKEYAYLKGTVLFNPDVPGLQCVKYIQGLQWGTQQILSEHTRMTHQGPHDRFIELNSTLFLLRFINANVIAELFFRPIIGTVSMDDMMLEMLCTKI
Starred values were filed as active, the others as inactive.

CCc1cc(=O)oc2cc(C)cc(OC(C)C(=O)NCCCn3ccnc3)c12 (stereo not drawn) was read as hgDAF12 agonist 1, ssDAF12 agonist -1, hcDAF-12 act -2, DAX1 inh-1 0 and DAX1 inh-2 0.
`CN(C(=O)c1cn(C)c2ccccc12)c1ccc(Oc2cccnc2)cc1` gave hgDAF12 agonist -1, ssDAF12 agonist -2, hcDAF-12 act -5 and DAX1 inh-1 -3.
CCOC(=O)C(Cc1ccnc2ccccc12)=NO was read as hgDAF12 agonist -5, ssDAF12 agonist -1, hcDAF-12 act -1, DAX1 inh-1 -1 and DAX1 inh-2 -1.
For COc1ccc(-c2nc3c([nH]2)c(=O)n(C)c(=O)n3C)c(OC)c1 the results were hgDAF12 agonist 3, ssDAF12 agonist 1.1*, hcDAF-12 act 3, DAX1 inh-1 0 and DAX1 inh-2 1.
For OCc1c[nH]c2ccccc12 the results were hgDAF12 agonist 2, ssDAF12 agonist 0, hcDAF-12 act 6.0*, DAX1 inh-1 -2 and DAX1 inh-2 -1.
CC(C)[C@H]1Cn2nnc(-c3ccccc3)c2Cn2c3ccccc3c(=O)n21 was read as hgDAF12 agonist 1, ssDAF12 agonist 0, hcDAF-12 act -1 and DAX1 inh-1 0.
For O=C(O)CCC(=O)N1CCN(c2ccc(C(=O)c3ccc(F)cc3)cc2)CC1 the results were hgDAF12 agonist 3, ssDAF12 agonist -1, hcDAF-12 act -1, DAX1 inh-1 -1 and DAX1 inh-2 -1.
`CN(C)CC[n+]1ccc(C(=O)c2ccccc2)cc1` gave hgDAF12 agonist 0, ssDAF12 agonist 0, hcDAF-12 act -1, DAX1 inh-1 0 and DAX1 inh-2 5.1*.
`COc1ccc2nc3cc(Cl)ccc3c(Nc3cc(CN4CCCC4)c(O)c(CN4CCCC4)c3)c2n1` gave hgDAF12 agonist -6, ssDAF12 agonist 0, hcDAF-12 act 2 and DAX1 inh-1 4.3*.
Screening CCOC(=O)c1ccc(NCc2nc3ccccc3n2C)cc1 returned hgDAF12 agonist 10, ssDAF12 agonist 0.9*, hcDAF-12 act 4, DAX1 inh-1 2 and DAX1 inh-2 2.
For CCCNCc1nnc(-c2ccccc2Cl)o1 the results were hgDAF12 agonist 3, ssDAF12 agonist -1, hcDAF-12 act -1, DAX1 inh-1 0 and DAX1 inh-2 1.
CCN(CC)c1ccc(C(=O)OCC(=O)Nc2sccc2C#N)cc1 was read as hgDAF12 agonist 11*, ssDAF12 agonist 0, hcDAF-12 act 5, DAX1 inh-1 2 and DAX1 inh-2 1.
CCn1nc(C)c(C2C(C#N)=C(N)OC3=C2C(=O)CC(C)(C)C3)c1C (stereo not drawn) was read as hgDAF12 agonist 2, ssDAF12 agonist -2, hcDAF-12 act 4, DAX1 inh-1 0 and DAX1 inh-2 -2.
`COc1ccc(Br)cc1S(=O)(=O)NCCN1CCOCC1` gave hgDAF12 agonist 4, ssDAF12 agonist -1, hcDAF-12 act -1, DAX1 inh-1 1 and DAX1 inh-2 4.5*.
Screening C/C=C/c1cccc(-c2nc(C(=O)N3CCCCC3)cc3c2[C@@H](CCO)N(C(=O)NC(C)C)C3)c1 returned hgDAF12 agonist -1, ssDAF12 agonist -1, hcDAF-12 act 0 and DAX1 inh-1 0.
Screening CN(C)CCCNc1nc(-c2ccccc2)nc2ccccc12 returned hgDAF12 agonist -1, ssDAF12 agonist 0, hcDAF-12 act 4, DAX1 inh-1 0 and DAX1 inh-2 -1.
For Cc1cc(C)n2c(SCC(O)=C(C#N)c3nc4ccccc4[nH]3)nnc2n1 the results were hgDAF12 agonist -1, ssDAF12 agonist -1, hcDAF-12 act 1, DAX1 inh-1 0 and DAX1 inh-2 0.
`O=C(CSc1ncccn1)Nc1cc(Cl)ccc1[N+](=O)[O-]` gave hgDAF12 agonist 2, ssDAF12 agonist 0, hcDAF-12 act 0, DAX1 inh-1 0 and DAX1 inh-2 4.8*.
For CN1C(=O)/C(=C/c2ccc(O)c([N+](=O)[O-])c2)N(C)C1=S the results were hgDAF12 agonist 3, ssDAF12 agonist -1, hcDAF-12 act 0, DAX1 inh-1 1 and DAX1 inh-2 4.2*.
For CCOCCCNC(=O)Cn1cc2c(n1)CCCC2 the results were hgDAF12 agonist -3, ssDAF12 agonist -1, hcDAF-12 act 0, DAX1 inh-1 1 and DAX1 inh-2 5.4*.
Screening CCC(CC)CN1CCC(CN2C(=S)NC[C@@H]2CC(C)C)CC1 returned hgDAF12 agonist 1, ssDAF12 agonist -1, hcDAF-12 act 0, DAX1 inh-1 3.7* and DAX1 inh-2 1.
Screening Cc1cn(S(=O)(=O)c2ccccc2[N+](=O)[O-])cn1 returned hgDAF12 agonist -3, ssDAF12 agonist -2, hcDAF-12 act -1, DAX1 inh-1 1 and DAX1 inh-2 -1.
For COc1ccc2ccccc2c1C=NNC(=O)c1cc(-c2ccc(C)c(C)c2)n[nH]1 the results were hgDAF12 agonist 6, ssDAF12 agonist -1, hcDAF-12 act -2 and DAX1 inh-1 -3.
Cc1cc2nc(CSc3ccc(Cl)cc3)cc(=O)n2[nH]1 was read as hgDAF12 agonist -3, ssDAF12 agonist -1, hcDAF-12 act -2, DAX1 inh-1 -1 and DAX1 inh-2 11*.
CCOC(=O)C(NC(=O)NCc1ccc(F)cc1)(OCC)C(F)(F)F (stereo not drawn) was read as hgDAF12 agonist -3, ssDAF12 agonist -1, hcDAF-12 act 1, DAX1 inh-1 0 and DAX1 inh-2 0.
Screening CC1(C(=O)NS(=O)(=O)c2ccc(C#N)cc2)CCN1C(=O)C1(c2ccccc2)CCCC1 (stereo not drawn) returned hgDAF12 agonist -1, ssDAF12 agonist -1, hcDAF-12 act -1 and DAX1 inh-1 0.
For O=C(NC1CCCCC1)c1cc(-c2ccccc2Cl)on1 the results were hgDAF12 agonist 8, ssDAF12 agonist -1, hcDAF-12 act 0, DAX1 inh-1 1 and DAX1 inh-2 0.
`Cc1cccc(C)c1NCc1n[nH]c(=S)n1-c1ccccc1` gave hgDAF12 agonist 3, ssDAF12 agonist -1, hcDAF-12 act 0, DAX1 inh-1 0 and DAX1 inh-2 4.7*.
Cn1nccc1C(=O)N1CCc2c([nH]c3ccccc23)C1c1ccc(F)cc1 (stereo not drawn) was read as hgDAF12 agonist 1, ssDAF12 agonist 1.0*, hcDAF-12 act 1, DAX1 inh-1 0 and DAX1 inh-2 0.
`O=C(CSc1cccc2cccnc12)OCC(=O)c1ccccc1` gave hgDAF12 agonist 1, ssDAF12 agonist 0, hcDAF-12 act 0, DAX1 inh-1 1 and DAX1 inh-2 4.5*.

Source: PubChem BioAssay
